Mdm2 MdmX PPI: inhibitors of human Mdm2-MdmX association, primary screen, cell-based, luminescence, split luciferase, SaOS-2, uHTS; AID 485346, 2010; hit rate 3% among 330,000; SaOS-2 split-luciferase Mdm2/MdmX complementation; inhibition, % at 8 µM;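 active = inhibition of at least 50% at 8 µM in the primary screen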
Target sequence (O15151 whole entry, looked up): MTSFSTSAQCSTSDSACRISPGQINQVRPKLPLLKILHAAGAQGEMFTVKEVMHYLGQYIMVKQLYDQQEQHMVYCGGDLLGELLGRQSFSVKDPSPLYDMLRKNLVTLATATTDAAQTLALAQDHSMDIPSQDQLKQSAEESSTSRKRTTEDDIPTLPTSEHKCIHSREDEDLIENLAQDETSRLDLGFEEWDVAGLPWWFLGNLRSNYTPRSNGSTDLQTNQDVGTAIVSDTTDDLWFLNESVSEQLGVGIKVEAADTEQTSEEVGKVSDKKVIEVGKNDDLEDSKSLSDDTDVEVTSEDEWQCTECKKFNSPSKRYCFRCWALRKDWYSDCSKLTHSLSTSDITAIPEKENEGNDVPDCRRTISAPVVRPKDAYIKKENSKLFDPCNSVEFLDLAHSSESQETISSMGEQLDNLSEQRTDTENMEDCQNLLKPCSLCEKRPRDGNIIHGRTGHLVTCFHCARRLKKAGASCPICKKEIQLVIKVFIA
Target sequence (Q00987 whole entry, looked up): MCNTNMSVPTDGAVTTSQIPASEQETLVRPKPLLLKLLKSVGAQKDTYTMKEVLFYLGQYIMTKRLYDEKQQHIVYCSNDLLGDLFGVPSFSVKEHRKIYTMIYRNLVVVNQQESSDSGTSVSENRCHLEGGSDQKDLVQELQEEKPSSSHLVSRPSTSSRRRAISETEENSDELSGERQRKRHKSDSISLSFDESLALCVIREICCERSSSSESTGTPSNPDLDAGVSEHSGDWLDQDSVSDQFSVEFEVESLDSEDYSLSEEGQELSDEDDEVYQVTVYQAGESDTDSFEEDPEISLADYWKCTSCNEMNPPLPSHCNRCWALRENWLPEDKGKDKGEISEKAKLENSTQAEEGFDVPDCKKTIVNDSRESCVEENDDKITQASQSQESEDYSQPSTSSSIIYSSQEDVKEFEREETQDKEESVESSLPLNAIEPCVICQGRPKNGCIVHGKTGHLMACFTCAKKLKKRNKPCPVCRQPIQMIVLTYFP
Gli-Sufu block: Gli-Sufu pathway antagonists, primary screen, luciferase luminescence, Sufu-KO-LIGHT cells, uHTS; Sufu-KO-LIGHT fibroblasts, Gli luciferase reporter luminescence; inhibition, % at 5 µM; hit rate 0.74% among 340,000; AID 588413, 2011;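 active = inhibition above about 55%, limit read from the data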
Jurkat NFkB inh: inhibitors of induced NF-kB luciferase reporter, primary screen, TCR NF-kB activation inhibitor project, cell-based, luminescence, uHTS | Jurkat, PMA/ionomycin-induced NF-kB luciferase reporter | inhibition, % at 4 µM | hit rate 0.53% among 330,000 | AID 435003, 2010; in the data active = inhibition above about 50%
697 NFkB inh: inhibitors of PMA/ionomycin-induced NF-kB reporter, 697 cells, primary screen, B-cell NF-kB inhibitor project, cell-based, luminescence, uHTS; hit rate 0.33% among 330,000; inhibition, % at 4 µM; AID 435022, 2010; 697 B-cell NF-kB luciferase reporter, 16 h; in the data active = inhibition above about 35%
CSC inhib: cancer stem cell viability inhibitors, primary screen, luminescence | hit rate 1.1% among 300,000 | cancer stem cell-like cells viability | inhibition, % at 7.5 µM | AID 2717, 2010; in the data active = inhibition above about 75%; tested in HMLE shEcad cells
aSyn UTR inh: MLPCN primary screen, SNCA 5' untranslated region; alpha-synuclein 5'UTR reporter, inhibitor activity; inhibition, % (tested at 7.5 µM); hit rate 0.82% among 300,000; in the data active = inhibition above about 60%;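 also: H4 neuroglioblastoma cells stably carrying SNCA 5'UTR luciferase fusion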
Mdm2-MdmX conf: Mdm2-MdmX complex disruptors, retested hits, confirmation, luminescence, single concentration. shares compounds with Mdm2 MdmX PPI. Mdm2-MdmX binding, luminescent assay. inhibition, % at 8 µM. hit rate 55% among 10,000; in the data active = inhibition above about 40%
Full FLuc ctr: full-length luciferase signal inhibition, confirmation, counter-screen for Mdm2/MdmX interaction inhibitor project, cell-based, single concentration, SaOS-2; AID 504607, 2011; hit rate 77% among 6,200; SaOS-2 full-length luciferase counterscreen, luminescence; shares compounds with Mdm2 MdmX PPI; inhibition, % at 8 µM;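 active = mean inhibition at 8 µM reaching about 37%, which flags the compound as non-specific, limit read from the data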;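 also: p53-null SaOS-2 cells with luciferase driven by a doxycycline-inducible promoter; compound on cells about two nights before reading with doxycycline added after day one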
Each line names hits and unclear results; the compound was inactive in the other large screens (follow-up assays come after a bar, where shown). Compounds with a hit are over-represented: about 4.5% of the library has one in this group of screens.

O=C(O)/C=C1\NC(=O)c2ccccc21	none
COc1ccc(C(CC(=O)O)c2ccc3c(c2)OCO3)cc1 (stereo not drawn)	none
Cc1ccc(C)c(CN2CCC(CNC(=O)Nc3ccc(Br)cc3F)CC2)c1	Mdm2 MdmX PPI 56.1 | Mdm2-MdmX conf 43.9 | Full FLuc ctr 69.4
CN(C)CCCNC(=O)/C(=C\c1ccc(-c2ccc(Br)cc2)o1)NC(=O)c1ccccc1	Mdm2 MdmX PPI 100 | Mdm2-MdmX conf 52 | Full FLuc ctr inactive
O=C1/C(=C\c2c(NCCOCCO)nc3ccccn3c2=O)SC(=S)N1Cc1ccco1	Mdm2 MdmX PPI 54 (no result: CSC inhib) | Mdm2-MdmX conf inactive
N/C(Cc1cccc2ccccc12)=N\OC(=O)c1cccs1	none
CCC(c1nnc(SCC(=O)Nc2nnc(-c3ccccc3)o2)n1Cc1ccccc1)N(C)C (stereo not drawn)	none
COc1ccccc1C(CCNCc1ccc(N(C)C)cc1)c1ccc(OC(C)C)cc1 (stereo not drawn)	Mdm2 MdmX PPI 97, CSC inhib 103, aSyn UTR inh 135 | Mdm2-MdmX conf 58 | Full FLuc ctr 57
COc1ccc2nc(N=Nc3ccc(O)c4ccccc34)sc2c1	Mdm2 MdmX PPI 65.5, CSC inhib 91.9 | Mdm2-MdmX conf 77.5 | Full FLuc ctr inactive
CCCN1C(=O)/C(=C/c2c(NCCCOCC)nc3c(C)cccn3c2=O)SC1=S	none (no result: Mdm2 MdmX PPI, Jurkat NFkB inh, 697 NFkB inh, CSC inhib, aSyn UTR inh)
Cc1sc2ncnc(N3CCC(C(=O)Nc4ccc(S(N)(=O)=O)cc4)CC3)c2c1C	Mdm2 MdmX PPI 61.2 (no result: CSC inhib, aSyn UTR inh) | Mdm2-MdmX conf 42.5 | Full FLuc ctr 71.8
O=C(NCCO)c1cc2c([nH]c3ccccc32)c(-c2ccccc2)n1	none (no result: Gli-Sufu block)
CCC/C(O)=C1\C(=O)CCCC1=NCCc1c(C)[nH]c2ccccc12	none (no result: CSC inhib)
O=S(=O)(CC(CN1CCCC1)N1CCCC1)c1ccc2ccccc2c1 (stereo not drawn)	Mdm2 MdmX PPI 75 | Mdm2-MdmX conf 85 | Full FLuc ctr 56
CN1CCN(c2ccccc2NC(=O)c2cc3c(s2)-c2ccccc2OC3)CC1	Mdm2 MdmX PPI 57 | Mdm2-MdmX conf 52 | Full FLuc ctr 63
CN(C)CCCNCCCNC(=O)/C(=N\O)c1ccccc1	none
CCC(=O)Nc1ccc(NC(=O)c2ccco2)cc1	none
COc1ccc(O)c(/C=N/NC(=O)c2ccc(OCc3cccc(Br)c3)cc2)c1	Mdm2 MdmX PPI 67.9, CSC inhib 90.7, aSyn UTR inh 82.3 | Mdm2-MdmX conf 69.2 | Full FLuc ctr inactive
COC(=O)c1c(NC(=O)COc2ncnc3ccccc23)sc(C)c1C	none
O=C(COC(=O)c1cc([N+](=O)[O-])ccc1N1CCOCC1)Nc1ccc(Cl)cc1	none
CC(C)n1cnc2c(NCc3ccccc3)cc(N[C@H](C)CO)cc21	Mdm2 MdmX PPI 74, CSC inhib 124 (no result: aSyn UTR inh) | Mdm2-MdmX conf 79 | Full FLuc ctr 52
Cc1ccc(OCCNC(=O)c2cncc(Br)c2)cc1C	Mdm2 MdmX PPI 60 | Mdm2-MdmX conf 48 | Full FLuc ctr 60
N/C(=N\OC(=O)c1ccc2ccccc2c1)c1cccc([N+](=O)[O-])c1	Mdm2 MdmX PPI 83.2 | Mdm2-MdmX conf inactive
C1=CC2=NC34CCCCC3CC3=C(CCCC3)N4C2=CC1=NC1CCCCC1 (stereo not drawn)	Mdm2 MdmX PPI 100 | Mdm2-MdmX conf 78 | Full FLuc ctr 38
CCOc1ccc(-n2c(C)c(C(C)=O)c3cc(OC(C)=O)ccc32)cc1	Mdm2 MdmX PPI 76 | Mdm2-MdmX conf 80 | Full FLuc ctr 53
COc1ccc(CCNC(=O)c2ccc3c(c2)OCCO3)cc1	none
CCN(C[C@H]1N[C@@](Cc2ccccc2)(C(=O)OC)[C@H]2C(=O)N(C)C(=O)[C@@H]12)S(=O)(=O)c1ccc(-c2ccccc2)cc1	none (no result: CSC inhib, aSyn UTR inh)
CCOc1cc(C2c3c(n[nH]c3C)C(=O)N2c2ccc(C)cc2)ccc1O (stereo not drawn)	none
Cn1c(=O)[nH]c(=O)c2c1nc(N/N=C/c1cccnc1)n2Cc1ccc(Cl)cc1	Mdm2 MdmX PPI 62.4 | Mdm2-MdmX conf inactive
COc1cc(/C=C2\SC(=S)N(CCC(=O)Nc3ccc(O)cc3)C2=O)cc(OC)c1OC	Mdm2 MdmX PPI 92.4 | Mdm2-MdmX conf inactive
COC(=O)C1=C(C)N(Cc2ccccc2)C(=NCC(C)C)N[C@H]1c1cccc(C(F)(F)F)c1	Mdm2 MdmX PPI 99 (no result: aSyn UTR inh) | Mdm2-MdmX conf 51 | Full FLuc ctr inactive
O=C(NC1CC1)c1c(O)c2ccccc2[nH]c1=O	Mdm2 MdmX PPI 58.8 | Mdm2-MdmX conf inactive
COc1cc(C#Cc2c(-c3cncn3C)n(C)c3ccc(-c4ccc5cc[nH]c5c4)cc23)cc(OC)c1	none (no result: aSyn UTR inh)
Cc1ccc(NC(=O)CSc2nc3ccc(Nc4nc(N5CCOCC5)nc(N5CCOCC5)n4)cc3s2)cc1	Mdm2 MdmX PPI 95 (no result: aSyn UTR inh) | Mdm2-MdmX conf 41 | Full FLuc ctr inactive
O=C1NCCOC(=O)[C@H](Cc2ccc(F)cc2)C/C=C\C[C@H]1CC(=O)N(CCO)Cc1ccccc1	none (no result: CSC inhib, aSyn UTR inh)
Cc1ccc2nc(NC(=O)c3cccc(-c4cc5ccccc5oc4=O)c3)sc2c1	Mdm2 MdmX PPI 81.2, CSC inhib 99.4 | Mdm2-MdmX conf 67.7 | Full FLuc ctr 105.3
NC(=O)c1ncn([C@@H]2O[C@H](CNCc3cc(Cl)ccc3OCc3ccc(Cl)cc3)[C@@H](O)[C@H]2O)n1	none (no result: Mdm2 MdmX PPI, Jurkat NFkB inh, 697 NFkB inh, CSC inhib, aSyn UTR inh)
Cc1cccc(Cn2nc(C)cc2NC(=O)CCCn2ccc([N+](=O)[O-])n2)c1	none
C[C@@H]1CC=C[C@H]2[C@H]1C(=O)N(Cc1ccccc1)[C@H]2c1ccc(C(F)(F)F)cc1	none
C(=C1/CCCC2=C1Nc1ncnn1C2c1ccccc1)/c1ccccc1 (stereo not drawn)	Mdm2 MdmX PPI 75.7 (no result: Gli-Sufu block) | Mdm2-MdmX conf 84.0 | Full FLuc ctr inactive
Cc1ccc(Cn2c(=N)c(C(=O)NC3CCCC3)cc3c(=O)n4ccccc4nc32)cc1	Mdm2 MdmX PPI 50 | Mdm2-MdmX conf inactive
O=[N+]([O-])c1ccccc1C=NNC(=S)NN=Cc1ccccc1[N+](=O)[O-]	none (no result: Mdm2 MdmX PPI, Jurkat NFkB inh, 697 NFkB inh, CSC inhib, aSyn UTR inh)
COCCN(C(=O)COC(=O)/C=C/c1ccc(Cl)c(Cl)c1)c1c(N)n(Cc2ccccc2)c(=O)[nH]c1=O	none (no result: Mdm2 MdmX PPI, Jurkat NFkB inh, 697 NFkB inh, CSC inhib, aSyn UTR inh)
